Assay results: PubChem BioAssay
Activity calls are given as the source filed them.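 The calls were made as follows, unless noted: active = fluorescence slope higher than the sample average by over 3 SD (cut at about -0.22 in these data, passing the limit was not always enough); inactive = the rest.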

Assays:
[1] = inhibitors of TNFa-induced NFkB p65 translocation, primary screen, imaging, HUVEC, MLSMR starter and 10KST1 sets (AID 438;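 active = inhibition above 20% together with a positive visual image hit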;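 also: compound added about 3h40 before a 20 min TNFalpha stimulation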;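 as to inhibition: signal is the nuclear over cytoplasmic p65 intensity ratio per well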); conditions: HUVEC TNFa-induced p65 nuclear translocation; cell count: measured here: nuclei count (cytotoxicity indicator), at 2.08 µM; inhibition: at 2 µM, stronger effect = higher value, 0% TNFa-plus-vehicle, 100% no-TNFa wells
[2] = inhibitors of mutant huntingtin aggregation, primary screen, imaging, exon1htt(103Q)mCFP cells, high-content imaging (AID 483;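 active = visual image review flags a hit and inhibition of aggregation exceeds 20%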;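 also: compound exposure lasted 3 days before fixation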;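 as to nuclei count: percent of the per-plate median nuclei count of sample wells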); conditions: exon1htt(103Q)mCFP cell line, aggregate imaging, at 2 µM; inhibition of aggregation: stronger effect = higher value; nuclei count: measured here: cell count, toxicity
[3] = inhibitors of E-selectin induction by TNFa, primary screen, imaging, HUVEC, immunofluorescence, MLSMR starter and 10KST1 sets (AID 487;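 active = visually confirmed hit in the image check and inhibition above 20%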;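 as to inhibition: signal is fraction of cell area covered by stained E-selectin grains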;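 as to nuclei count: 100% = median nuclei count of all wells on the same plate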); conditions: HUVEC TNFalpha-induced E-selectin immunofluorescence imaging, at 2 µM; inhibition: stronger effect = higher value; nuclei count: measured here: cell number, toxicity
[4] = DUSP6 inhibitors restoring Erk phosphorylation by chemical complementation, primary imaging in DUSP6-transfected HeLa (AID 609;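 active = compounds giving at least 50% inhibition in the cell-based MKP-3 phosphatase rescue imaging test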;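 as to inhibition: phospho-Erk level distribution per well compared with pooled transfected vehicle control wells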); conditions: HeLa MKP-3 transfected, phospho-Erk imaging KS statistic, at 10 µM, cells stimulated with TPA for 15 min
[5] = target: Dual specificity protein phosphatase 6 (Homo sapiens) (UniProt Q16828); experiment: as above; conditions: HeLa MKP-3 transfected, phospho-Erk imaging KS statistic; at 10 µM; stronger effect = higher value; cells stimulated with TPA for 15 min
[6] = target: Voltage-gated potassium channel subunit beta-2 (Rattus norvegicus) (UniProt P62483); experiment: KvBeta enzyme negative modulators, primary screen, biochemical, NADPH fluorescence (AID 622); conditions: recombinant KvBeta, 4-cyanobenzaldehyde reduction, at 10 µM, stronger effect = higher value;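 also: slope of raw intensity against log time taken from 70 to 1610 s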
[7] = target: Voltage-gated potassium channel subunit beta-2 (Rattus norvegicus) (UniProt P62483); experiment: KvBeta positive modulators, primary screen, biochemical, NADPH fluorescence (AID 623;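 active = NADPH fluorescence slope more negative than the mean of all samples by about 3 SD, 99.7% confidence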;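 also: fluorescence intensity change per second fitted from 20 to 320 s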); conditions: Recombinant KvBeta, NADPH fluorescence decrease slope, 10 min; at 10 µM; stronger effect = lower value
[8] = target: Alpha-2C adrenergic receptor (Homo sapiens) (UniProt P18825); experiment: modulators of alpha2C/GIRK thallium flux, primary screen, cell-based, HEK293 alpha2C/GIRK1/2 (AID 624;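 active = fluorescence slope after compound addition differing from the mean of all screened samples at 99.7% confidence, in either direction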;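 also: slope of fluorescence ratio to pre-addition baseline per second over 15 to 24 s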); conditions: thallium flux BTC fluorescence, at 10 µM, actives lie on both sides
[9] = inhibitors of Chlamydomonas gravitaxis, primary screen, whole organism, Chlamydomonas reinhardtii, WT vs cilia-less mutant, absorbance, 96-well (AID 463189;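 active = inhibition at or above 50% relative to wild type and mutant plate controls; inactive = inhibition below 50%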;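 also: 0% = wild type cc124 cells in DMSO and 100% = ciliumless bld1 mutant cells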); conditions: OD600 absorbance, 2 days, at 10 µM, stronger effect = higher value
[10] = inhibitors of Sendai virus-induced IRF3 signaling, primary screen, TLR/RLR signaling modifier project, cell-based, Sendai virus stimulus, luciferase, 10K MLSCN set (AID 602276;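 active = inhibition at or above 50% at 10 µM; inactive = inhibition below 50%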;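 also: firefly luciferase from ISG56 promoter only with Renilla not read in this screen; 0% = Sendai virus plus DMSO and 100% = medium plus DMSO without virus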); conditions: HEK293 RL24 IRF3 luciferase reporter, at 10 µM, stronger effect = higher value
[11] = inhibitors of poly I:C-induced TLR3 signaling, primary screen, cell-based, poly I:C stimulus, luciferase, 10K MLSCN set (AID 602277;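 active = inhibition of the reporter signal at or above 50%; inactive = inhibition below 50%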); conditions: HEK293-TLR3 RL24 IRF3 luciferase reporter, at 10 µM, stronger effect = higher value
[12] = target: Muscarinic acetylcholine receptor M4 (Homo sapiens) (UniProt P08173); experiment: compounds altering M4/GIRK thallium flux, either direction, primary screen, M4 allosteric agonist project, cell-based, HEK293 M4/GIRK, BTC-AM (AID 625;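 active = fluorescence slope after compound addition differing from the mean of all tested samples at 99.7% confidence, mostly higher but some lower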;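 also: thallium influx through GIRK channels coupled to M4 in HEK293 cells with BTC-AM dye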); conditions: at 10 µM, actives lie on both sides
[13] = inhibitors of larval lipid processing in zebrafish, primary screen, whole organism, PED6 fluorescence, gall bladder and intestine (AID 686;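 active = a full or partial loss of lipid-probe fluorescence in the fish gall bladder, intestine or both, judged by eye; inactive = no fluorescence loss, or compound toxic to the fish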;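 also: larvae 5 to 7 days old with five fish per well; signal comes from phospholipase A2 cleavage of quenched PED6 carried via bile; overnight exposure to compound and PED6 before scoring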); conditions: Zebrafish larvae PED6 lipid processing, fluorescence scoring; screened at 20 µM (by protocol)
[14] = measured here: cell density z-score
[15] = measured here: nuclear c-Myc green intensity z-score
[16] = measured here: nuclear pErk red intensity z-score, stronger effect = higher value

Voltage-gated potassium channel subunit beta-2 (Rattus norvegicus), sequence (P62483 whole entry, looked up): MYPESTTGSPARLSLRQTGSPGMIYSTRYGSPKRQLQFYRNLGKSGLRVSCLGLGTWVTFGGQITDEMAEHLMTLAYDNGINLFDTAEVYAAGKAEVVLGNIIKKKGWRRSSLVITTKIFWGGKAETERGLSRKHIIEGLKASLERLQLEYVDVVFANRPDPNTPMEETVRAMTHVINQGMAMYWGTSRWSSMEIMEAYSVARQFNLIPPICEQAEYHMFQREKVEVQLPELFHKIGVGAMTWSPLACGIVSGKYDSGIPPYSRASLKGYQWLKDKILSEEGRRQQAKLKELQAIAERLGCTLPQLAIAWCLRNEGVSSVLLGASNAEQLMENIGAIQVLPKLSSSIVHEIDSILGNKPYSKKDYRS
Dual specificity protein phosphatase 6 (Homo sapiens), sequence (Q16828 whole entry, looked up): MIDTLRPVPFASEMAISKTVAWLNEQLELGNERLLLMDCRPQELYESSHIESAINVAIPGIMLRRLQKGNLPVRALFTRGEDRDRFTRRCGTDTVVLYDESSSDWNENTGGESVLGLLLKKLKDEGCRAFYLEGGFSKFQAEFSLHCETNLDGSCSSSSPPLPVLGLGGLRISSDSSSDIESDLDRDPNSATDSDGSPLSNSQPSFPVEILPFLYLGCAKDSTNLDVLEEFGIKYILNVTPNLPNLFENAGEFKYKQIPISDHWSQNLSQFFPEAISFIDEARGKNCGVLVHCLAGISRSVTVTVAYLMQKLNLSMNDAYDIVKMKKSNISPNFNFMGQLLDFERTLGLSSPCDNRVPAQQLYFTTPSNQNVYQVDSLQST
Muscarinic acetylcholine receptor M4 (Homo sapiens), sequence (P08173 whole entry, looked up): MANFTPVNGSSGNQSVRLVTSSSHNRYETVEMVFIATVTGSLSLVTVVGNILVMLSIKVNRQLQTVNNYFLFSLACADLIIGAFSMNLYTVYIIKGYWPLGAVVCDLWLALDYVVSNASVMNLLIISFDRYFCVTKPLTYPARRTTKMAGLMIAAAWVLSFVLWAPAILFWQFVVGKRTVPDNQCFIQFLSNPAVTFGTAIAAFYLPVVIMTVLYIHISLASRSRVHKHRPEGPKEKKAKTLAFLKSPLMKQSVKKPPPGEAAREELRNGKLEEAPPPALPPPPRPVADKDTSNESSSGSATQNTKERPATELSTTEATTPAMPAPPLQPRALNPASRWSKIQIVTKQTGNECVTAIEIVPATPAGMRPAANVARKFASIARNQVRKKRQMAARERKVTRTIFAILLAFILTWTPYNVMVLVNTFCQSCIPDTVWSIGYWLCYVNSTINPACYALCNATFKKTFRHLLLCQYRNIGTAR
Alpha-2C adrenergic receptor (Homo sapiens), sequence (P18825 whole entry, looked up): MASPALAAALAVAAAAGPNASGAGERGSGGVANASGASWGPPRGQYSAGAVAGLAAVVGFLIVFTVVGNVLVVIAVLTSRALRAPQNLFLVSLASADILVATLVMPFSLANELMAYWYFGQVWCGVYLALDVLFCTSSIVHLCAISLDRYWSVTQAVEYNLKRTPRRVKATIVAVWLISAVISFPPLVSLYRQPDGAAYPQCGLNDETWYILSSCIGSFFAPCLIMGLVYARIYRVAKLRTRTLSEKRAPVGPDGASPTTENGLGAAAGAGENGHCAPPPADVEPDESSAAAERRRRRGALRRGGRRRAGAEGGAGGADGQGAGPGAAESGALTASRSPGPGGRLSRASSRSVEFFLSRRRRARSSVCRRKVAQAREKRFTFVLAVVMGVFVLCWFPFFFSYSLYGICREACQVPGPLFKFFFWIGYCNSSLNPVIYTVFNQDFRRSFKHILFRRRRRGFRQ

Row | Compound | cell count [1] | inhibition [1] | inhibition of aggregation [2] | nuclei count [2] | inhibition [3] | nuclei count [3] | z-score [4, 14] | z-score [4, 15] | z-score [4, 16] | inhibition [5] | fluorescence slope [6] | NADPH fluorescence slope [7] | slope [8] | inhibition [9] | inhibition [10] | inhibition [11] | fluorescence slope [12] | outcome [13]
1 | C1CNCCNCCNCCN1 | 566 | -6.4% (inactive) | 12.4% (inactive) | 109% | -31.7% (inactive) | 105% | -1.12 | -0.574 | 0.0503 | 10.2% (inactive) | -0.481 (inactive) | -4.4e-05 (inactive) | 0.00519 (inactive) | 1.09% (inactive) | 13.2% (inactive) | 41.9% (inactive) |  | 
2 | CNC(=O)CC(C(=O)O)c1ccc(OC(C)C)cc1 (centres undefined) | 649 | -0.5% (inactive) | 26.1% (inactive) | 89.4% | 21.1% (inactive) | 125% | -0.892 | 0.826 | 1.07 | -2.09% (inactive) | -0.454 (inactive) | -4e-05 (inactive) | 0.00593 (inactive) | 2.81% (inactive) | 12.9% (inactive) | 19.4% (inactive) | 0.00492 (inactive) | inactive
3 | Cc1c(C=NCCOCc2ccccc2)cnn1C | 579 | 0.8% (inactive) | -5.6% (inactive) | 102% | -159% (inactive) | 116% | 0.444 | 0.191 | 0.325 | -1.98% (inactive) | -0.369 (inactive) | -3e-05 (inactive) | 0.00503 (inactive) | -6.27% (inactive) | 11.7% (inactive) | 12.3% (inactive) | 0.00645 (inactive) | inactive
4 | CCN(CC)CCOC(=O)C1(c2ccc(OC)c(OC)c2)CCCC1 | 540 | -5.7% (inactive) | -1% (inactive) | 96.9% | -29.5% (inactive) | 96.9% | -0.552 | -0.514 | -0.16 | -13.3% (inactive) | -0.513 (inactive) | -1.5e-05 (inactive) | 0.00483 (inactive) | 0.789% (inactive) | 13.2% (inactive) | 21% (inactive) | 0.00575 (inactive) | inactive
5 | CCc1cc(=O)oc2c(CN3CCN(C)CC3)c(O)c(Cl)cc12 | 430 | 3.2% (inactive) | 27.8% (inactive) | 85.9% | -40.7% (inactive) | 101% | 1.84 | 0.822 | -1.78 | 26.3% (inactive) | -0.266 (inactive) | -4.4e-05 (inactive) | 0.00532 (inactive) | 13.3% (inactive) | 16.8% (inactive) | 22.6% (inactive) |  | 
6 | CCOC(=O)C1=C(N)c2ccccc2CC1C(C)C (centres undefined) | 579 | 9% (inactive) | -22.6% (inactive) | 108% | -86.6% (inactive) | 124% | 2.18 | -1.31 | -0.876 | 4.72% (inactive) | -0.46 (inactive) | -2.5e-05 (inactive) | 0.00503 (inactive) | 36% (inactive) | 17.7% (inactive) | 26.3% (inactive) | 0.00588 (inactive) | inactive
7 | C[C@@H]1CCC[C@H](C)N1NC(=O)c1ccc(Cl)c(S(N)(=O)=O)c1 | 625 | 7.2% (inactive) | 0.7% (inactive) | 108% | -55.3% (inactive) | 111% | -0.0459 | -0.463 | -0.78 | 21.2% (inactive) | -0.465 (inactive) | -5.1e-05 (inactive) | 0.00499 (inactive) | 24.4% (inactive) | 3.39% (inactive) | 20% (inactive) |  | 
8 | c1ccc(-c2ccc(C(c3ccccc3)n3ccnc3)cc2)cc1 (centres undefined) | 591 | 2% (inactive) | 10.9% (inactive) | 91.4% | -58.4% (inactive) | 106% | -1.14 | 0.79 | -0.101 | 16.8% (inactive) | -0.555 (inactive) | -3.5e-05 (inactive) | 0.00412 (inactive) | 13.3% (inactive) | 2.51% (inactive) | 18.2% (inactive) | 0.00623 (inactive) | inactive
9 | COc1ccc(C(=O)Cn2c(N3CCCCC3)nc3c2c(=O)n(C)c(=O)n3C)cc1OC | 537 | 4.7% (inactive) | 12.9% (inactive) | 90.8% | -58.1% (inactive) | 115% | -0.186 | 0.344 | 0.238 | 3.5% (inactive) | -0.424 (inactive) | -9.5e-05 (inactive) | 0.00577 (inactive) | 12.6% (inactive) | 14.5% (inactive) | 12.6% (inactive) |  | 
10 | COc1ccc(-c2onc(C)c2-c2ccccc2)c(O)c1 | 477 | 0.4% (inactive) | -9.9% (inactive) | 101% | -110% (inactive) | 112% | -0.0693 | -0.0566 | -1.27 | 1.98% (inactive) | -0.441 (inactive) | -4.2e-06 (inactive) | 0.00908 (inactive) | -11.4% (inactive) | 8.8% (inactive) | 32.3% (inactive) | 0.00531 (inactive) | inactive
11 | C=CCSc1nnc2n(CCc3ccccc3)c(=O)c3c4c(sc3n12)COC(C)(C)C4 | 492 | -1.7% (inactive) | 3.5% (inactive) | 115% | -100% (inactive) | 135% | 1.51 | -1.62 | -0.504 | 9.91% (inactive) | -0.35 (inactive) | -1.2e-05 (inactive) | 0.00563 (inactive) | 28.7% (inactive) | 0.226% (inactive) | -17.3% (inactive) | 0.0058 (inactive) | inactive
12 | Cc1cc(Cn2ccnc2)c(C)cc1Cn1ccnc1 | 637 | -4.4% (inactive) | 7.9% (inactive) | 100% | -55.4% (inactive) | 124% | -0.00236 | 1.89 | -0.864 | -7.67% (inactive) | -0.463 (inactive) | -0.000121 (inactive) | 0.00445 (inactive) | 139% (active) | 19.2% (inactive) | 17.7% (inactive) | 0.0041 (inactive) | inactive
13 | N#Cc1c(N2CCOCC2)nc(N2CCCCC2)c2c1CCN(C1CCCCC1)C2 | 486 | -5.3% (inactive) | 6.4% (inactive) | 102% | -130% (inactive) | 119% | -0.146 | 1.29 | 0.496 | -13.3% (inactive) | -0.442 (inactive) | -0.000108 (inactive) | 0.00466 (inactive) | 2.06% (inactive) | -1.64% (inactive) | 99% (active) | 0.00444 (inactive) | inactive
14 | COC(=O)c1ccccc1NC(=O)CSc1nnc(-c2ccncc2)o1 | 372 | -9.3% (inactive) | 3.1% (inactive) | 99.2% | -75.9% (inactive) | 128% | 0.433 | -0.668 | -1.26 | 3.42% (inactive) | -0.471 (inactive) | -4.2e-05 (inactive) | 0.00552 (inactive) | 4.81% (inactive) | 5.8% (inactive) | 19.8% (inactive) | 0.00541 (inactive) | inactive
